Experimental data as given in PubChem BioAssay (Tox21).
Several values for one entry are separate records, joined by “and”; a condition that tells them apart may be missing. Equal values may be shown once. Records with an inconclusive call do not appear. A call without a number means that no potency is given here. Where a structure was tested more than once in an assay, its records may differ in their call. Activity calls are given as the source filed them. Calls follow the shape of the dose curve; as a rule, active = well fitted curve in the direction sought with a large enough effect in the repeat runs; inconclusive = weak or mixed curves; inactive = no such curve, though single readings can be large; an effect the other way counts as inactive or inconclusive.

Key:
[1] = qHTS RealTime-Glo MT Cell Viability Assay in HepG2 cells - 40 hour (AID 1224870); also: nearly all actives have a fitted effect of over 50% in size; also: potency is read from the fitted curve at half-maximal effect
How it was run: (§1)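 HepG2 cells mixed with RealTime-Glo MT reagents (NanoLuc plus cell-permeant prosubstrate) were seeded at 600 cells/well, incubated 5 h at 37 C/5% CO2, then pinned with compounds in DMSO; nonlytic luminescence tracked viability during 40 h treatment.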

[2] = qHTS RealTime-Glo MT Cell Viability Assay in HEK293 cells - 16 hour (AID 1224872); also: nearly all actives have a fitted effect of over 50% in size; also: potency is read from the fitted curve at half-maximal effect
How it was run: (§2)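 Tox21 10K qHTS, HEK293, 600 cells/well, RealTime-Glo reagent co-dispensed with cells; 5 h preincubation, compound by pintool, 37 C, luminescence at 0–40 h.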

[3] = qHTS RealTime-Glo MT Cell Viability Assay in HepG2 cells - 8 hour (AID 1224873); also: nearly all actives have a fitted effect of over 55% in size
How it was run: as §1

[4] = qHTS RealTime-Glo MT Cell Viability Assay in HEK293 cells - 40 hour (AID 1224874); details: RealTime-Glo luminescence; max response: stronger effect = lower value; also: nearly all actives have a fitted effect of over 50% in size; also: potency is read from the fitted curve at half-maximal effect
How it was run: (§3)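 Luminescence readout at each listed time point; HEK293, 600 cells/well, RealTime-Glo MT reagent added with cells; compounds pinned (23 nL in DMSO) after 5 h at 37 C; continuous culture at 37 C.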

[5] = A CellTox Green Cytotoxicity Assay to monitor cytotoxicity in HEK293 cells - 24 hour (AID 1224875); also: series mostly up to about 77 µM; nearly all actives have a fitted effect of over 45% in size
How it was run: (§4)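 Read-out: fluorescence of a cell-impermeant cyanine dye staining DNA of dead cells, proportional to cytotoxicity. HEK293, 600 cells/well with reagent, compound (23 nL DMSO) added after 5 h; reads at 0, 8, 16, 24, 32, 40 h.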

[6] = A CellTox Green Cytotoxicity Assay to monitor cytotoxicity in HepG2 cells - 16 hour (AID 1224876); also: nearly all actives have a fitted effect of over 45% in size; also: potency is read from the fitted curve at half-maximal effect
How it was run: (§5)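 HepG2, 600 cells/well premixed w/ CellTox Green; 5 h settle, 37 C/5% CO2; pintool cpd add (DMSO); 37 C, 40 h; fluorescence read at 0, 8, 16, 24, 32, 40 h.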

[7] = qHTS RealTime-Glo MT Cell Viability Assay in HepG2 cells - 32 hour (AID 1224877); also: nearly all actives have a fitted effect of over 55% in size; also: potency is read from the fitted curve at half-maximal effect
How it was run: (§6)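 Cells + NanoLuc/prosubstrate dispensed (600 cells/well) → 5 h at 37 C/5% CO2 → compounds in DMSO transferred → 40 h incubation at 37 C, luminescence read at 0, 8, 16, 24, 32, 40 h.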

[8] = A CellTox Green Cytotoxicity Assay to monitor cytotoxicity in HepG2 cells - 24 hour (AID 1224878); also: nearly all actives have a fitted effect of over 45% in size; also: potency is read from the fitted curve at half-maximal effect
How it was run: as §5

[9] = A CellTox Green Cytotoxicity Assay to monitor cytotoxicity in HepG2 cells - 40 hour (AID 1224879); also: nearly all actives have a fitted effect of over 40% in size; also: potency is read from the fitted curve at half-maximal effect
How it was run: as §5

[10] = qHTS RealTime-Glo MT Cell Viability Assay in HEK293 cells - 0 hour (AID 1224880); also: top concentration of the series differs between compounds; nearly all actives have a fitted effect of over 45% in size
How it was run: as §3

[11] = A CellTox Green Cytotoxicity Assay to monitor cytotoxicity in HEK293 cells - 32 hour (AID 1224881); also: nearly all actives have a fitted effect of over 40% in size; also: potency is read from the fitted curve at half-maximal effect
How it was run: as §4

[12] = A CellTox Green Cytotoxicity Assay to monitor cytotoxicity in HepG2 cells - 0 hour (AID 1224882); also: nearly all actives have a fitted effect of over 35% in size
How it was run: as §5

[13] = A CellTox Green Cytotoxicity Assay to monitor cytotoxicity in HepG2 cells - 32 hour (AID 1224883); also: nearly all actives have a fitted effect of over 50% in size; also: potency is read from the fitted curve at half-maximal effect
How it was run: as §5

[14] = A CellTox Green Cytotoxicity Assay to monitor cytotoxicity in HEK293 cells - 8 hour (AID 1224884); also: nearly all actives have a fitted effect of over 35% in size; also: potency is read from the fitted curve at half-maximal effect
How it was run: as §4

[15] = qHTS RealTime-Glo MT Cell Viability Assay in HepG2 cells - 16 hour (AID 1224885); also: nearly all actives have a fitted effect of over 50% in size
How it was run: as §6

[16] = qHTS RealTime-Glo MT Cell Viability Assay in HEK293 cells - 24 hour (AID 1224886); also: nearly all actives have a fitted effect of over 50% in size; also: potency is read from the fitted curve at half-maximal effect
How it was run: as §2

[17] = qHTS RealTime-Glo MT Cell Viability Assay in HEK293 cells - 8 hour (AID 1224887); also: nearly all actives have a fitted effect of over 50% in size; also: potency is read from the fitted curve at half-maximal effect
How it was run: as §3

[18] = A CellTox Green Cytotoxicity Assay to monitor cytotoxicity in HEK293 cells - 16 hour (AID 1224888); also: nearly all actives have a fitted effect of over 35% in size
How it was run: as §4

[19] = qHTS RealTime-Glo MT Cell Viability Assay in HepG2 cells - 0 hour (AID 1224889); also: nearly all actives have a fitted effect of over 50% in size; also: potency is read from the fitted curve at half-maximal effect
How it was run: as §6

SMILES | Potency [1] | Potency [2] | Potency [3] | max response [4] | Potency [5] | Potency [6] | Potency [7] | Potency [8] | Potency [9] | Potency [10] | Potency [11] | Potency [12] | Potency [13] | Potency [14] | Potency [15] | Potency [16] | Potency [17] | Potency [18] | Potency [19] | Potency [4]
Nc1ccncc1 | inactive | inactive | inactive | 2.45% (inactive) and 3.84% (inactive) | inactive | inactive | inactive | inactive | inactive | inactive | inactive | inactive | inactive | inactive | inactive | inactive | inactive | inactive | inactive | –
C[C@]12CCC(=O)C(O)=C1CC[C@@H]1[C@@H]2CC[C@]2(C)C(=O)CC[C@@H]12 | inactive | inactive | inactive | -15.6% (inactive) | inactive | inactive | inactive | inactive | inactive | inactive | inactive | inactive | inactive | inactive | inactive | inactive | inactive | inactive | 21.9 µM (active) and inactive | –
CCCCCCCCC(=O)NCc1ccc(O)c(OC)c1 | inactive | inactive | inactive | 8.1% (inactive) and -1.04% (inactive) | inactive | inactive | inactive | inactive | inactive | inactive | inactive | inactive | inactive | inactive | – | inactive | – | inactive | inactive | –
Cc1ccc(N)c(N)c1 | inactive | – | inactive | – | inactive | inactive | inactive | inactive | inactive | inactive | inactive | inactive | inactive | inactive | – | – | inactive | inactive | inactive | –
O=C(O)C(F)(F)C(F)(F)C(F)(F)C(F)(F)C(F)(F)C(F)(F)C(F)(F)F | inactive | inactive | inactive | -9.47% (inactive) and 7.44% (inactive) | inactive | inactive | inactive | inactive | inactive | inactive | inactive | inactive | inactive | inactive | inactive | inactive | inactive | inactive | inactive | –
ClC1C(Cl)C(Cl)C(Cl)C(Cl)C1Cl (configuration not stated) | inactive | inactive and 49 µM (active) | inactive | – | – | inactive | inactive | inactive and 43.6 µM (active) | inactive and 38.9 µM (active) | inactive | – | inactive | inactive and 43.6 µM (active) | inactive and 43.6 µM (active) | – | inactive and 49 µM (active) | inactive and 49 µM (active) | – | inactive | 54.9 µM (active)
c1nc[nH]n1 | inactive | inactive | inactive | -1.48% (inactive) and 17.9% (inactive) | inactive | inactive | inactive | inactive | inactive | inactive | inactive | inactive | inactive | inactive | inactive | inactive | inactive | inactive | inactive | –
CCCCCc1cc(O)cc(O)c1 | inactive and 49 µM (active) | 24.5 µM (active) | – | – | inactive | inactive | inactive and 49 µM (active) | – | – | inactive | inactive | inactive | – | inactive | – | 38.9 µM (active) | 24.5 µM (active) | inactive | inactive | 24.5 µM (active)
NNC(N)=S | inactive | inactive | inactive | 1.23% (inactive) and 8.52% (inactive) | inactive | inactive | inactive | inactive | inactive | inactive | inactive | inactive | inactive | inactive | inactive | inactive | inactive | inactive | inactive | –
CNC(=O)N(C)c1nnc(C(C)(C)C)s1 | inactive | inactive | inactive | -13.1% (inactive) and 0.0487% (inactive) | inactive | inactive | inactive | inactive | inactive | inactive | inactive | inactive | inactive | inactive | inactive | inactive | inactive | inactive | inactive | –
CC(C)C(=O)OCC(C)(C)C(OC(=O)C(C)C)C(C)C (configuration not stated) | inactive | inactive | inactive | -10.2% (inactive) and 4.91% (inactive) | inactive | inactive | inactive | inactive | inactive | inactive | inactive | inactive | inactive | inactive | – | inactive | inactive | inactive | inactive | –
COC(=O)c1sccc1S(=O)(=O)NC(=O)Nc1nc(C)nc(OC)n1 | inactive | inactive | inactive | 4% (inactive) and 6.48% (inactive) | inactive | inactive | inactive | inactive | inactive | inactive | inactive | inactive | inactive | inactive | – | inactive | inactive | inactive | inactive | –
O=C1C=CC(=O)C=C1 | inactive | inactive | inactive | 13.4% (inactive) | inactive | inactive | inactive | inactive | inactive | inactive | inactive | inactive | inactive | inactive | – | inactive | inactive | inactive | inactive | –
NCc1cccnc1 | inactive | inactive | inactive | 0.404% (inactive) and -2.08% (inactive) | inactive | inactive | inactive | inactive | inactive | inactive | inactive | inactive | inactive | inactive | inactive | inactive | inactive | inactive | inactive | –
O=[N+]([O-])c1cccc2ccccc12 | inactive | inactive | inactive | 3.63% (inactive) and 7.21% (inactive) | inactive | inactive | inactive | inactive | inactive | inactive | inactive | inactive | inactive | inactive | – | inactive | inactive | inactive | inactive | –
CC(C)(C)c1ccccc1O | inactive | inactive | inactive | -18.3% (inactive) and -0.927% (inactive) | – | 44.2 µM (active) | inactive | 49.5 µM (active) | 49.5 µM (active) and 49 µM (active) | inactive | 44.2 µM (active) and inactive | inactive | 49.5 µM (active) | inactive | – | inactive | inactive | inactive | inactive | –
Nn1cnnc1 | inactive | inactive | inactive | -2.23% (inactive) and 1.89% (inactive) | inactive | inactive | inactive | inactive | inactive | inactive | inactive | inactive | inactive | inactive | inactive | inactive | inactive | inactive | inactive | –
O=[N+]([O-])c1ccc(O)c([N+](=O)[O-])c1 | inactive | inactive | inactive | -16% (inactive) | – | inactive | inactive | inactive | inactive | inactive | – | inactive | inactive | inactive | inactive | inactive | inactive | inactive | inactive | –
N#CC(Br)Br | inactive | inactive | inactive | -17% (inactive) and 1.39% (inactive) | inactive | inactive | inactive | inactive | inactive | inactive | inactive | inactive | inactive | inactive | – | inactive | inactive | inactive | inactive | –
O=C(O)CC[N+](=O)[O-] | inactive | inactive | inactive | 0.345% (inactive) and -3.12% (inactive) | inactive | inactive | inactive | inactive | inactive | inactive | inactive | inactive | inactive | inactive | inactive | inactive | inactive | inactive | inactive | –
CCC(CC)Nc1c([N+](=O)[O-])cc(C)c(C)c1[N+](=O)[O-] | inactive | inactive | inactive | 7.22% (inactive) | inactive | inactive | inactive | inactive | inactive | inactive | inactive | inactive | inactive | inactive | inactive | inactive | inactive | inactive | inactive | –
Cc1cccc(N)c1N | inactive | inactive | inactive | – | inactive | inactive | inactive | inactive | inactive | inactive | inactive | inactive | inactive | inactive | inactive | inactive | inactive | inactive | inactive | –
c1ccc(-c2cccc(-c3ccccc3)c2)cc1 | inactive | inactive | inactive | -23.8% (inactive) | inactive | inactive | inactive | inactive | inactive | inactive | inactive | inactive | inactive | inactive | inactive | inactive | inactive | inactive | inactive | –
